The panel holds about 83,000 compounds, 20% with a hit somewhere; the sample as a whole holds those more often.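 Percent growth is the endpoint: 0 to 100 indicates growth inhibition (40 means 60% inhibition), 0 means no net growth, and negative values indicate cell death.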 Calls of active or inactive are those of the source.

In the assay the test system is SN12C renal. Nature of the assay: NCI-60 one-dose screen, 48 h (100 = growth as untreated, 0 = no growth, -100 = all killed). The following applies: 10 µM unless noted. On the procedure:
Growth inhibition of the SN12C human tumor cell line is measured as a screen for anti-cancer activity. Cells are grown in 96 well plates and exposed to the test compound for 48 hours. Compounds are tested at a single concentration, which is 10^-5 M for most compounds. The reported endpoint is percent growth (GI% or GIPRCNT), where numbers from 0 - 100% represent growth inhibition, and numbers from -100% - 0 represent cell death. For example, a value of 40 represents 60% growth inhibition. A value of 0 means no net growth occurred over the course of the experiment. A value of -40 indicates 40% of cells at the beginning of the experiment died by the end of the experiment. A value of -100 means all cells are dead at the end of the experiment.
NCI-60 Human Tumor Cell Lines Screen was performed using the standard one-dose NCI protocol, which is described in more detail at https://dtp.cancer.gov/discovery_development/nci-60/default.htm.
Compounds with GIPRCNT values below 10 were considered active. Activity score was based on GIPRCNT using the following formula: […]
Score is 0 for GIPRCNT values of 100 or above, 50 for GIPRCNT values of 0, and 100 for GIPRCNT values of -100.
As to `Cc1cc2nc(-c3ccccc3)c(-c3ccccc3)nc2cc1C`, the growth was 92.8% (inactive). Take `O=C(CN1CCOCC1)Nc1ccc2ncnc(Nc3ccc(OCc4cccc(F)c4)c(Cl)c3)c2c1`: the growth was 48.1% (inactive). As to `Cc1c([N+](=O)[O-])cc(C(C)(C)C)cc1[N+](=O)[O-]`, the growth is 99.7% (inactive). In the case of `COc1cc2c(cc1[N+](=O)[O-])-c1ccc([N+](=O)[O-])cc1/C2=N/NC(N)=S`, the growth is 67.1% (inactive).

Take `CCCCCCOc1ccc(C(=N)N(CCCC)CCCC)c2ccccc12`: the growth is -86.5% (active). With `Cc1cccc(C)c1-c1cc(Cc2ccc(Cl)cc2)c(=O)[nH]n1`, the growth is 89.5% (inactive).

`Nc1nc(SN=Nc2ccc(S(N)(=O)=O)cc2)c2[nH]cnc2n1`: the growth was 24.2% (inactive).

For `CC(C)NC(=O)N1C(=O)CCC1NNC(=O)c1ccc([N+](=O)[O-])cc1` (stereo not given), the growth is 102% (inactive). Consider `CCNC(=O)c1[nH]cc(-c2ccc(OC)cc2)c1-c1cc(OC)cc(OC)c1`, for which the growth was 85.4% (inactive). `COc1ccc(/C=C2\COc3ccc(-c4ccccc4)cc3C2=O)cc1O`: the growth was 30.8% (inactive). Regarding `CCCCCCCC(=O)Nc1nc2[nH]c(CN3CCN(Cc4cccc(I)c4)CC3)c(CN3CCN(Cc4cccc(I)c4)CC3)c2c(=O)[nH]1`, the growth is -87.3% (active).

With `CN1C(=O)N(C)C2NC(N/N=C/c3ccccc3)=NC21` (stereo not given), the growth is 98.5% (inactive).

`COc1ccc(C(=O)/C=C/c2ccc(OCc3ccccc3)c(OC)c2)cc1OC`: the growth is 61.1% (inactive).

For the compound `CC(C)Cc1ccc(C(C)C(=O)NCc2ccc(Cn3c(=O)sn(-c4ccc(Cl)cc4)c3=O)cc2)cc1` (stereo not given), the growth is 84.1% (inactive). Consider `O=C(NCCc1ccccn1)OCc1nc2nc(Cl)nc(N3CCOCC3)c2[nH]1`, for which the growth is 28.6% (inactive). Next, `O=C1NC(=O)C(=Cc2cn(Cc3ccccn3)c3ccccc23)C(=O)N1`: 102% (inactive). The figure for `O=S(=O)(NCCCNc1nccc(-c2c(-c3cccc(O)c3)nc3occn23)n1)c1ccc(Br)cc1` is 80.3% (inactive); for `COc1cc(Nc2cc(O)c3c(=O)cc(-c4ccccc4)oc3c2)cc(OC)c1` it is 44.3% (inactive); for `C[C@@H]1CN(Cc2ccc(/C=C/c3n[nH]c4ccc5nc(-c6cn[nH]c6C(F)(F)F)c6c(c5c34)CCCC6)cc2)C[C@H](C)O1` it is 12.6% (inactive). As for `CCCC/C(=N\N=C(N)N)c1ccc(F)cc1`, the growth is 37.5% (inactive). The figure for `C=C(C)[C@H]1CC/C(C)=C/CC[C@]2(C)O[C@H]2CC/C(COC(=O)[C@@H](OC(C)=O)[C@H](NC(=O)c2ccccc2)c2ccccc2)=C\[C@@H]1O` is 93.8% (inactive); for `COc1ccc(C(=O)c2cc3c(N)c(C(=O)Nc4cccc(Cl)c4C)sc3nc2C)cc1` it is 20.3% (inactive); for `CN1CCN(C(=O)[C@]2(C)CC[C@]3(C)CC[C@]4(C)C(=CC(=O)[C@@H]5[C@@]6(C)CCC(=O)NC(C)(C)[C@@H]6CC[C@]54C)[C@@H]3C2)CC1` it is 90.4% (inactive).

Turning to `Cc1ccc(C2CC(c3cccc(Nc4ccncc4)c3)=NN2c2cc(Cl)cc(Cl)c2)cc1` (stereo not given), the growth is 52.4% (inactive). The figure for `COc1cc2nc(-c3ccc(C#N)cc3)[nH]c(=O)c2cc1OC` is 91.7% (inactive); for `O=S(=O)(c1cccc(NC2=Nc3cccc4cccc2c34)c1)N1CCCC1` it is 72.2% (inactive).

On to `CC1(C)CCCN1CCCN1c2ccccc2Sc2ccc(Cl)cc21`, for which the growth is 68.1% (inactive). The figure for `c1ccc(CCSc2ncnc3nc[nH]c23)cc1` is 86.5% (inactive). As for `CC(=O)OC1CCC2(C)C(CCC3C4CC=C(C(C)=O)C4(C)OC(=O)CC32)C1` (stereo not given), the growth is 57.8% (inactive).

Turning to `CC1=CC[C@@H]2CC[C@]3(C)[C@H](CC[C@@H]4[C@@]5(C)CCCNC(C)(C)[C@@H]5CC[C@]43C)[C@H]2[C@@H]1C`, the growth is 48.3% (inactive).

Turning to `C[C@]12CCc3nc(Nc4cccc(O)c4)sc3C1=CC[C@@H]1[C@@H]2CC[C@]2(C)/C(=N\NC(N)=S)CC[C@@H]12`, the growth is 30.7% (inactive).

Regarding `Cn1/c(=N/NC(N)=S)ccc2ccccc21`, the growth is 91.3% (inactive). The figure for `CCOc1ccc(/C=N/Nc2cc(C)nc3ccc(Cl)cc23)cc1` is -26% (active). The figure for `COc1cc(NCCCN(CC(C)C)C2CCCC2)c2ncccc2c1` is 61.9% (inactive); for `COc1ccc(C(=O)c2cc(C)c(OC)c(C)c2)c(OC)c1N(C(=O)C(Cl)Cl)C(=O)C(Cl)Cl` it is 35.5% (inactive); for `O=C(/C=C/c1ccc[nH]1)c1ccc(-n2ccc(C(F)(F)F)n2)cc1` it is 60.1% (inactive). The figure for `Clc1nc(Cl)c2ncn(CC3(Cn4cnc5c(Cl)nc(Cl)nc54)COC3)c2n1` is -86.6% (active); for `COc1ccc(-c2nc(N=Nc3c(O)[nH]c4ccccc34)nc(N3CCOCC3)c2C#N)cc1` it is 73.3% (inactive); for `C#CC(=O)Nc1cccc(Nc2nc3c(c(NCc4ccccc4)n2)CCCC3)c1` it is -30.7% (active).

Consider `CC(c1ccccc1)n1ccnc1CO` (stereo not given), for which the growth is 102% (inactive).
